High-throughput results from PubChem.
A selection: hits, their analogues and other compounds. The true share with any hit is near 3.5%.
FBW7 activator: human FBW7 E3 ligase activation, primary screen | hit rate 0.13% among 650,000 | AlphaScreen FBW7–phospho-cyclin E peptide binding, activator screen | normalized activity (activation), % at 26.1 µM | Q969H0; in the data active means normalized activity above about 1.9%;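 further: purified mutant Fbw7 with reduced substrate affinity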
MITF primary: inhibitors of human MITF; AlphaScreen MITF homodimerization, bead proximity signal; hit rate 0.91% among 650,000; inhibition, % at 2.6 µM; O75030; in the data active means inhibition above about 50%;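 further: 0% = vehicle wells with protein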
GPR151 activ: human GPR151 activation; Q8TDV0; PathHunter beta-arrestin GPR151 cells, luminescence; activation, % at 11.2 µM; hit rate 1% among 650,000; AID 1508602; in the data active means activation above about 4.9%;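 further: 0% = median of compound wells and 100% = cells with positive control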
TEAD-YAP block: TEAD-YAP interaction inhibition. HEK-TIYL cells, TEAD-Gal4/YAP UAS-luciferase luminescence. inhibition, % at 9.12 µM. hit rate 1.4% among 640,000; in the data active means inhibition above about 32%;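 further: 0% = median of test compound wells and 100% = reference inhibitor wells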
GPR151 confirm: confirmation of human GPR151 activators; shares compounds with GPR151 activ; GPR151 PathHunter beta-arrestin cells, luminescence, 90 min; % of EA-reagent control over plate median; activation, % at 11.2 µM; 6,700 tested, under 10 active; AID 1508609;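 active means mean percent activation across replicates above the confirmation screen cutoff of 4.91%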
GPR119 counter: activates human GPR119 in a GPR151 counter-screen | shares compounds with GPR151 activ | GPR119 PathHunter beta-arrestin cells, luminescence, 90 min; 0 = compound-well median, 100 = enzyme-acceptor control | activation, % at 11.2 µM | hit rate 0.3% among 6,700 | AID 1508611;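 active means mean percent activation in the counterscreen above 29.09%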;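 further: counterscreen on off-target GPR119 to flag nonselective hits from the GPR151 activator screen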
Target sequence (Q8TDV5 whole entry, looked up): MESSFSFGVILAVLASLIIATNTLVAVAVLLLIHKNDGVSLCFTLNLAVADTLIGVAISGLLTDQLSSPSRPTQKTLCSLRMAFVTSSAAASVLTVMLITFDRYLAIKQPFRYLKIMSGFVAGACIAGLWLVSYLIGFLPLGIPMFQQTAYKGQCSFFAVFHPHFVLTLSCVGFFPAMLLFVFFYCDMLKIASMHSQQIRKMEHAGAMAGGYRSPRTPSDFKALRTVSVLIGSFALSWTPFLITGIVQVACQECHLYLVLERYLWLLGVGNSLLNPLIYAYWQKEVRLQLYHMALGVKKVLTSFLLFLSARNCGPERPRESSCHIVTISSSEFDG
Starred values were filed as active, the others as inactive.

Results for Cc1cccc2c1CC(C)(C)NC2=S ?
FBW7 activator: -0.2; MITF primary: 5.0; GPR151 activ: -0.8; TEAD-YAP block: 4.2

What do the screens show for `COCCN(C(=O)Cc1ccc(F)cc1)C1CCN(Cc2ccncc2)CC1`?
FBW7 activator: 0.0; MITF primary: 7.5; GPR151 activ: 6.6*; TEAD-YAP block: 1.5; GPR151 confirm: -1.3; GPR119 counter: -13.7

Results for OC1CCC(Nc2ccc3ncc(-c4ccc5ccccc5c4)n3n2)CC1 (stereo not given) ?
FBW7 activator: -0.3; MITF primary: -14.8; GPR151 activ: 0.7; TEAD-YAP block: -0.2

Results for Cc1ncoc1C(=O)N1CCCC(CNS(=O)(=O)Cc2ccccc2)C1 (stereo not given) ?
FBW7 activator: 0.3; MITF primary: 13.1; GPR151 activ: -0.2; TEAD-YAP block: 1.4

How did O=[N+]([O-])c1ccccc1/C=N/Nc1cccc2cccnc12 do in these assays?
FBW7 activator: 0.0; MITF primary: 4.3; GPR151 activ: 0.6; TEAD-YAP block: -59.9

What do the screens show for `O=C(CSc1nnnn1-c1ccccc1)Nc1ccc(OC(F)(F)F)cc1`?
FBW7 activator: 0.3; MITF primary: 12.2; GPR151 activ: 7.7*; TEAD-YAP block: 5.5; GPR151 confirm: -0.1; GPR119 counter: 4.8

How did CCOC(=O)c1cnc2cc(C)nn2c1N do in these assays?
FBW7 activator: 0.0; MITF primary: 7.3; GPR151 activ: 9.4*; TEAD-YAP block: -6.9; GPR151 confirm: -0.3; GPR119 counter: 2.5

Results for COc1ccc(S(=O)(=O)N2Cc3ccccc3CC2C(=O)NCCc2ccccc2)cc1 (stereo not given) ?
FBW7 activator: 0.0; MITF primary: 4.3; GPR151 activ: 1.3; TEAD-YAP block: 14.4

Results for CCn1ccnc1CN1CCN(Cc2ccc(F)cc2)C(CCO)C1 (stereo not given) ?
FBW7 activator: -0.1; MITF primary: -0.7; GPR151 activ: 13.3*; TEAD-YAP block: -4.7; GPR151 confirm: 1.1; GPR119 counter: -0.7

Results for CC1CCN(C(=O)Nc2ccc(F)cc2)CC1 ?
FBW7 activator: 0.0; MITF primary: -5.0; GPR151 activ: 7.2*; TEAD-YAP block: -19.3; GPR151 confirm: -0.3; GPR119 counter: -4.0

Results for Cc1cc(C)c(S(=O)(=O)Nc2ccc(O)c(C(=O)O)c2)cc1C ?
FBW7 activator: -0.1; MITF primary: 1.4; GPR151 activ: 10.3*; TEAD-YAP block: 0.0; GPR151 confirm: 1.0; GPR119 counter: -1.9

Results for Cc1ccc(-c2ncnn2-c2sc3c(c2C#N)CCCCC3)cc1 ?
FBW7 activator: -0.7; MITF primary: 5.0; GPR151 activ: -1.1; TEAD-YAP block: 2.2

Results for COc1ccc(C(=O)NC(c2ccccc2Cl)c2cc(Cl)c3cccnc3c2O)cc1 (stereo not given) ?
FBW7 activator: -0.1; MITF primary: 10.6; GPR151 activ: 0.0; TEAD-YAP block: 8.4

Results for Cc1ccnc(NS(=O)(=O)c2ccc(NC(=O)CSc3ccc(Cl)cc3)cc2)n1 ?
FBW7 activator: -0.2; MITF primary: 8.7; GPR151 activ: 2.4; TEAD-YAP block: 12.4

Results for Cc1ccc2nc(-c3ccc(N4C(=O)CC(N5CCN(CCOCCO)CC5)C4=O)cc3)sc2c1 (stereo not given) ?
FBW7 activator: 0.4; MITF primary: -5.9; GPR151 activ: 0.6; TEAD-YAP block: -0.5

What do the screens show for `N#Cc1cc2c(nc1SCc1ccc([N+](=O)[O-])cc1)CCCCC2`?
FBW7 activator: 0.0; MITF primary: -0.6; GPR151 activ: 6.1*; TEAD-YAP block: 1.7; GPR151 confirm: 0.0; GPR119 counter: -9.4

What do the screens show for `CC(C)Nc1nc(Cl)nc(NC(C)(C)CO)n1`?
FBW7 activator: 0.0; MITF primary: 8.5; GPR151 activ: 0.0; TEAD-YAP block: -1.8

What do the screens show for `COc1cc2c(cc1/C=C1/NC(=O)N(c3cccc(Cl)c3)C1=O)OCO2`?
FBW7 activator: -0.1; MITF primary: 1.0; GPR151 activ: 8.5*; TEAD-YAP block: 11.2; GPR151 confirm: 0.3; GPR119 counter: 6.8

What do the screens show for `CCN1CCN(c2nc3c(c(=O)n(C)c(=O)n3C)n2CCSc2ncccn2)CC1`?
FBW7 activator: 0.0; MITF primary: -2.9; GPR151 activ: 8.0*; TEAD-YAP block: 1.9; GPR151 confirm: 0.0; GPR119 counter: 3.7

What do the screens show for `O=C(Cn1[nH]c(=O)c2ccccc2c1=O)Nc1cccnc1`?
FBW7 activator: -0.1; MITF primary: -14.0; GPR151 activ: 18.6*; TEAD-YAP block: 1.0; GPR151 confirm: 0.7; GPR119 counter: -4.4

What do the screens show for `CN(Cc1ccccc1)S(=O)(=O)c1ccc(NC(=O)/C=C/c2ccc(F)cc2)cc1`?
FBW7 activator: 0.0; MITF primary: -6.0; GPR151 activ: -0.9; TEAD-YAP block: 3.4

What do the screens show for `CCCc1ccc(OCCCC(=O)Nc2nnc(COC)s2)cc1`?
FBW7 activator: 0.0; MITF primary: 4.6; GPR151 activ: 6.9*; TEAD-YAP block: -5.3; GPR151 confirm: 0.1; GPR119 counter: -4.0

What do the screens show for `COc1ccc(-c2nnc(NC(C)=O)o2)cc1`?
FBW7 activator: 0.4; MITF primary: 10.0; GPR151 activ: -0.4; TEAD-YAP block: -2.5

How did CCCCOC(=O)c1cccc(-c2ccc(/C=C3\C(=O)N(CCO)C(=O)C(C#N)=C3C)o2)c1 do in these assays?
FBW7 activator: -0.1; MITF primary: -5.2; GPR151 activ: 8.9*; TEAD-YAP block: -23.0; GPR151 confirm: -0.5; GPR119 counter: -3.9

Results for CSCCNC(=O)c1ccc(OC2CCN(Cc3ccccn3)CC2)cc1 ?
FBW7 activator: -0.1; MITF primary: 8.9; GPR151 activ: -0.7; TEAD-YAP block: 2.0

Results for O=C(NCC1CCCO1)c1ccc(CNc2nc(=S)[nH]c3ccccc23)cc1 (stereo not given) ?
FBW7 activator: -0.1; MITF primary: 8.9; GPR151 activ: 0.9; TEAD-YAP block: 4.7

What do the screens show for `CCOC(=O)c1ccc2c(c1)sc(=NC(=O)C(C)(C)C)n2C`?
FBW7 activator: 0.0; MITF primary: -16.2; GPR151 activ: 6.5*; TEAD-YAP block: 61.1*; GPR151 confirm: 0.0; GPR119 counter: 0.2

What do the screens show for `O=C(Nc1cc(C(F)(F)F)ccc1Cl)C1C2CC3OC(=O)C1C3C2` (stereo not given)?
FBW7 activator: 0.1; MITF primary: 4.2; GPR151 activ: -1.9; TEAD-YAP block: -1.2

What do the screens show for `Cc1ccccc1-n1ncc(C(C)NC(=O)c2cc(C3CC3)on2)c1C` (stereo not given)?
FBW7 activator: -0.1; MITF primary: 3.5; GPR151 activ: 0.5; TEAD-YAP block: -8.9

What do the screens show for `CCc1ccc(-c2nc(=S)[nH][nH]2)cc1`?
FBW7 activator: -0.1; MITF primary: -1.2; GPR151 activ: 7.6*; TEAD-YAP block: -20.5; GPR151 confirm: 1.0; GPR119 counter: 6.3

How did COC(=O)c1ccc(Nc2nncc(=O)[nH]2)cc1 do in these assays?
FBW7 activator: 0.1; MITF primary: 10.5; GPR151 activ: -2.7; TEAD-YAP block: 1.6
